PME-1 inh: blocks human protein phosphatase methylesterase 1. 320,000 compounds, 0.53% hits. Q9Y570. inhibition, % at 5.9 µM. recombinant PME-1, FP-Rh probe fluorescence polarization. AID 2130;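 active means inhibition above the campaign mean of all compounds plus 3 SD, cut at about 26% in these data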;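 further: competitive labeling of PME-1 active site by serine hydrolase directed probe; 0% = PME-1 with DMSO and 100% = wells lacking PME-1 enzyme; inhibitors block probe labeling so polarization falls and inhibition rises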
Target sequence (Q9Y570 whole entry, looked up): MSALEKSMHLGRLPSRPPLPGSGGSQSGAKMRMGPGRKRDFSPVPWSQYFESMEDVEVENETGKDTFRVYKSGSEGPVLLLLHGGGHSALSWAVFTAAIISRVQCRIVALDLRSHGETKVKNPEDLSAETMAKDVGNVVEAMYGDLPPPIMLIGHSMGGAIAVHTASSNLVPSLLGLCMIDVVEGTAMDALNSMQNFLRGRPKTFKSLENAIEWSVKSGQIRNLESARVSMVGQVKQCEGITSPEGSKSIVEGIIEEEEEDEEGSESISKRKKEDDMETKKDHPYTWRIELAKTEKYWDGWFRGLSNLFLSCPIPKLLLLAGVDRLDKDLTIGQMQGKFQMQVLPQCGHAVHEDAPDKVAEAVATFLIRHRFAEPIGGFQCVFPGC
PAFAH1B2 FP inh: inhibitors of human PAFAH1B2. inhibition, % at 3.39 µM. AID 492953. P68402. 340,000 compounds, 1.2% hits. recombinant PAFAH1B2, FP-rhodamine activity probe, fluorescence polarization;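 active means inhibition above the mean of all tested compounds plus 3 SD, cut at about 24% in these data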;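 further: 0% = enzyme with DMSO and 100% = wells lacking PAFAH1B2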
Fam108B inh: counter-screen for RBBP9 inhibitors: inhibitors of mouse Fam108B | recombinant Fam108B, FP-Rh probe fluorescence polarization | inhibition, % at 9.51 µM | 300,000 compounds, 0.33% hits | AID 1947;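 active means inhibition above the screen mean inhibition plus 3 SD, computed separately per campaign, cut at about 18% in these data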;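 further: inhibitors lower polarization as less probe binds the enzyme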
PAFAH1B3 inh: blocks human PAF acetylhydrolase 1B catalytic subunit 3. recombinant PAFAH1B3, FP-rhodamine probe, fluorescence polarization. Q15102. 340,000 compounds, 0.28% hits. inhibition, % at 3.39 µM. AID 492972;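 active means inhibition above the screen-wide average of all tested compounds plus 3 SD, cut at about 25% in these data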;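 further: 0% = enzyme with DMSO only and 100% = wells lacking PAFAH1B3 protein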
PAFAH2 inh: inhibitors of human PAFAH2. Q99487. recombinant PAFAH2, FP-rhodamine activity probe, fluorescence polarization. inhibition, % at 3.39 µM. 340,000 compounds, 0.99% hits;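 active means inhibition above the mean over all tested compounds plus 3 SD, cut at about 30% in these data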;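 further: inhibitors block probe labeling of enzyme so polarization drops; 0% = enzyme with DMSO and 100% = wells lacking PAFAH2 protein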
pPAFAH inh: pPAFAH (human) enzyme inhibition; AID 463082; recombinant pPAFAH, FP-rhodamine probe fluorescence polarization; 330,000 compounds, 1.5% hits; inhibition, % at 3.39 µM; Q13093;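 active means inhibition above the mean inhibition across the screen plus 3 SD, cut at about 25% in these data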;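 further: inhibitors block binding of the rhodamine activity-based probe so polarization drops; 0% = enzyme with DMSO and 100% = wells lacking pPAFAH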
* marks the source's active call; other numbers are inactive results. This is a sample that favours compounds with a hit; in the whole collection about 2.8% have one here.

What do the screens show for `CC1(C(=O)NCc2ccc(F)cc2)Oc2ccccc2NC1=O` (centres undefined)?
PME-1 inh: 2; PAFAH1B2 FP inh: 30*; Fam108B inh: 6; PAFAH1B3 inh: 8; PAFAH2 inh: -3; pPAFAH inh: 0

What do the screens show for `COC(=O)CCCC1=CC2=CC(=O)C(C)(OC(=O)c3ccc(Cl)nc3)C(=O)C2=CO1` (centres undefined)?
PME-1 inh: 8; Fam108B inh: 8; pPAFAH inh: 36*

What do the screens show for `CC(C(Sc1ccccc1N)c1ccccc1)[N+](=O)[O-]` (centres undefined)?
PME-1 inh: 8; PAFAH1B2 FP inh: 0; Fam108B inh: -1; PAFAH1B3 inh: 6; PAFAH2 inh: 1; pPAFAH inh: -3

How did C=CC[C@@H](Cc1ccc(F)cc1)C(=O)OC[C@@H]1CCCN1C(=O)[C@H](CC=C)CC(=O)N(CCO)Cc1ccccc1 do in these assays?
PAFAH1B2 FP inh: 3; PAFAH1B3 inh: 11; PAFAH2 inh: 0; pPAFAH inh: 6

Results for CCCCOc1cccc(-c2cc(C(=O)NNC(=S)NCC)c3ccccc3n2)c1 ?
PME-1 inh: -1; PAFAH1B2 FP inh: 5; Fam108B inh: 3; PAFAH1B3 inh: 4; PAFAH2 inh: 8; pPAFAH inh: 21

What do the screens show for `CCCCCC(=O)Nc1cc(S(=O)(=O)O)cc2cc(S(=O)(=O)O)cc(O)c12`?
PAFAH1B2 FP inh: 17; PAFAH1B3 inh: 35*; PAFAH2 inh: 57*

What do the screens show for `Cc1c(Cc2ccccc2)sc(N)c1C(N)=O`?
PME-1 inh: 5; Fam108B inh: 7; pPAFAH inh: 28*

Results for Cn1cnc2cc(NCc3ccc(Cl)cc3)ccc21 ?
PME-1 inh: 2; PAFAH1B2 FP inh: 43*; Fam108B inh: 2; PAFAH1B3 inh: 3; PAFAH2 inh: 0; pPAFAH inh: 1

Results for COc1cc(C2c3cc(O)c(OC)cc3CC(C(=O)O)C2CO)ccc1O (centres undefined) ?
PAFAH1B2 FP inh: 2; PAFAH1B3 inh: 9; PAFAH2 inh: 6

Results for Cc1cccc(C2=NN(c3ccc(Br)cc3)[C@@H](C(=O)N3CCOC3=O)[C@@H]2c2ccc(F)cc2)c1 ?
PME-1 inh: -4; PAFAH1B2 FP inh: -7; Fam108B inh: 1; PAFAH1B3 inh: 6; PAFAH2 inh: -2; pPAFAH inh: 30*

How did O=C1CCCC/C1=C\Nc1ccc(O)cc1 do in these assays?
PME-1 inh: 4; PAFAH1B2 FP inh: 0; Fam108B inh: 2; PAFAH1B3 inh: 5; PAFAH2 inh: 4; pPAFAH inh: 26*

How did Cc1noc(C)c1S(=O)(=O)N1CCN(c2ccccc2Cl)CC1 do in these assays?
PAFAH1B2 FP inh: 3; PAFAH1B3 inh: -1; PAFAH2 inh: -1

What do the screens show for `CCCc1cc(=O)[nH]c(SCC(=O)NC(=O)NC2CCCC2)n1`?
PME-1 inh: 5; PAFAH1B2 FP inh: 7; PAFAH1B3 inh: -2; PAFAH2 inh: 6; pPAFAH inh: 1

What do the screens show for `CCOc1ccc2nc(NC(=O)CSc3nc(-c4ccccc4)c(C#N)c(=O)[nH]3)sc2c1`?
PAFAH1B2 FP inh: 82*; PAFAH1B3 inh: 2; PAFAH2 inh: -12

Results for C/C(=N\OC(=O)c1ccc(F)cc1)c1nccs1 ?
PME-1 inh: -4; PAFAH1B2 FP inh: 4; Fam108B inh: -2; PAFAH1B3 inh: 10; PAFAH2 inh: 33*; pPAFAH inh: 4

How did C=C1CCN([C@@H](C)C(=O)OCc2cccc(C)c2)S(=O)(=O)c2ccccc21 do in these assays?
PME-1 inh: 4; PAFAH1B2 FP inh: 1; Fam108B inh: 3; PAFAH1B3 inh: 4; PAFAH2 inh: 10; pPAFAH inh: -1

Results for CC(=O)Nc1ccc(NC(=O)CN(C)CC(=O)Nc2ccccc2Br)cc1 ?
PME-1 inh: -3; PAFAH1B2 FP inh: 4; Fam108B inh: -5; PAFAH1B3 inh: 7; PAFAH2 inh: -7; pPAFAH inh: -8

What do the screens show for `Cc1cccc(C(=O)NCCN(C)C)c1`?
PME-1 inh: 2; PAFAH1B2 FP inh: 1; Fam108B inh: -2; PAFAH1B3 inh: -1; PAFAH2 inh: 3; pPAFAH inh: 0

Screening data: PubChem, The Scripps Research Institute Molecular Screening Center
